TRPV1 ag: agonists of human vanilloid receptor 1 (TRPV1). hit rate 0.19% among 320,000. TRPV1-expressing cells, Fluo-8 calcium influx, agonist mode. activation, % at 8.33 µM. Q8NER1; in the data active = activation above about 80%; inconclusive = between about 30% and that limit; note: 0% is about no effect
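TRPV1-expressing cells were cultured overnight at 35.5C and loaded with Fluo-8 calcium dye for 40 to 90 min at room temperature. After a 10 s baseline, compound was added and calcium influx was read kinetically for 3 min (ex 480/em 520 nm).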
TRPML1 blocker: inhibitors of human TRPML1 channel; TRPML1-inducible cells, Ca2+ dye fluorescence, FDSS; stronger effect = lower value; inhibition of EC80 agonist-evoked calcium signal; hit rate 0.02% among 390,000; AID 624415; Q9GZU1; activity change, negative = inhibition, % (concentration not given with the values); in the data active = activity change below about -50%; inconclusive = between about -30% and that limit;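 note: stimulus is agonist 54-4 at its EC80 concentration; % is set by controls: 0 for no effect and ±100 for the full control effect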
Target sequence (Q9GZU1 whole entry, looked up): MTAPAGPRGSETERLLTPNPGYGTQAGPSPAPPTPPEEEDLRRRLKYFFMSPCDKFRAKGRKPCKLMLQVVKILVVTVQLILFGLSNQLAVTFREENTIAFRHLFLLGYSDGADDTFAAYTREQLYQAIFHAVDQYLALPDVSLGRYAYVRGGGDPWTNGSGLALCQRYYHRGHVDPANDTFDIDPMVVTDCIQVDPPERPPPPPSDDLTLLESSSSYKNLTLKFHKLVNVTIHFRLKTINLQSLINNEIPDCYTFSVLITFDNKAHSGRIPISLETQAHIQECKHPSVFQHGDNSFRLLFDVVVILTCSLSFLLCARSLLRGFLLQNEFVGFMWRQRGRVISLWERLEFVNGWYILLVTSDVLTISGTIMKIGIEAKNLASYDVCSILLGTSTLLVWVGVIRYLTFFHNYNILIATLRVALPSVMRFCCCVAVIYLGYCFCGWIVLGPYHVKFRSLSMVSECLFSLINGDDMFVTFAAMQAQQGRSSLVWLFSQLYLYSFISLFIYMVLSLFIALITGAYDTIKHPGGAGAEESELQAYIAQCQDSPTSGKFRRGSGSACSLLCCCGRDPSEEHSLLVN
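Calcium fluorescence in TRPML1-DL cells induced overnight with Tet: a 110 s read after compound pin addition, then a 110 s antagonist read after challenge with 54-4 at 4 uM final (EC80).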
AT treatment: potential ataxia-telangiectasia treatment; F2112 A-T fibroblasts, KAP-1 phosphorylation AlphaLISA; neocarzinostatin DNA damage 30 min before lysis; Potency, µM (titrated, usually from 57.5 µM), for inactives: top-dose activation, usual class: activators; hit rate 0.19% among 320,000; AID 485349; active = well fitted activation curve with a large enough effect; inconclusive = small, poorly fitted or top-dose-only effect; inactive = no such curve, though single readings can be large or run the other way; note: potency is the fitted concentration of half-maximal effect; % of control where 0% means no effect; nearly all actives have a fitted effect of over 45% in size
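ATM-like activity read as KAP-1 phosphorylation via AlphaLISA donor/acceptor antibody pairs after lysis and 6 hr at 25C. Cells were ATM-null patient fibroblasts (F2112, hTERT), dosed 60 min, then exposed to the DSB inducer NCS for 30 min.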
TRPML1 ag: agonists of human TRPML1 channel. Q9GZU1. activation, % (concentration not given with the values). hit rate 0.12% among 410,000. TRPML1-expressing cells, Ca2+ dye fluorescence, FDSS; in the data active = activation above about 50%; inconclusive = mostly about 30% to 49%; note: 0% is about no effect
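Calcium fluorescence on an FDSS kinetic reader gave the read-out. Tet-induced TRPML1-DL cells were plated overnight, dye-loaded (Ca8 with quencher, 45-90 min, room temperature, dark), then read 110 s after compound addition, and again 110 s after 4uM final 54-4 (EC80).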
TRPV1 potentiator: enhances activation of the human vanilloid receptor TRPV1 | Q8NER1 | TRPV1-expressing cells, Fluo-8 calcium influx, capsaicin EC20 potentiation | potentiation, % at 8.33 µM | hit rate 0.02% among 320,000; in the data active = potentiation above about 80%; inconclusive = between about 30% and that limit; note: 0% is about no effect
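Cells expressing TRPV1 were dye-loaded with Fluo-8 and read kinetically: 10 s baseline, 3 min after compound (agonist portion), then 2 min after EC20 capsaicin (allosteric enhancer portion). Calcium-bound dye fluorescence at 480/520 nm.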
An asterisk follows results filed as active. The list is not random: actives were taken first. Their share in the collection is about 0.41%.

For c1ccc2c(c1)nc(N1CCCCC1)c1ccccc12 the results were TRPV1 ag 8, TRPML1 blocker -14, AT treatment 14µM*, TRPML1 ag 1 and TRPV1 potentiator -4.
`Nc1ccc2ccc(O)cc2c1` gave TRPML1 blocker 9 and TRPML1 ag 0.
O=S1(=O)CCOC[C@H](c2ccccc2)N1Cc1ccc(Cl)cc1Cl was read as TRPML1 ag 0.
For CCOC(=O)[C@H]1[C@H]2COc3ccc(C)cc3[C@@H]2N2C(=O)c3cc(Cl)ccc3NC(=O)[C@@]12C the results were TRPV1 ag 82*, TRPML1 blocker -9, AT treatment -7%, TRPML1 ag 0 and TRPV1 potentiator 25.
CN(C)c1ccc(/C=C/C(=O)c2ccc3c(c2)OCO3)cc1 was read as TRPV1 ag inconclusive, TRPML1 blocker -14, AT treatment 20%, TRPML1 ag 84* and TRPV1 potentiator 0.
`Cc1ccccc1C(=O)Nc1ccc(Br)cn1` gave TRPV1 ag inconclusive, TRPML1 blocker -5, AT treatment 13%, TRPML1 ag 0 and TRPV1 potentiator -5.
`O=C(NC1CCCC1)c1cccc(NC(=O)c2ccco2)c1` gave TRPV1 ag -6, TRPML1 blocker -22, TRPML1 ag 60* and TRPV1 potentiator 10.
Screening CCCCCC(O)(c1ccccc1)C(CN1CCOCC1)c1ccccc1 (centres undefined) returned TRPV1 ag 28, AT treatment 32µM* and TRPV1 potentiator -20.
For CC(NC(=O)COC(=O)/C=C/c1ccc(Cl)cc1)c1ccccc1 (centres undefined) the results were TRPV1 ag 10, TRPML1 blocker -8, AT treatment 3.2µM*, TRPML1 ag -1 and TRPV1 potentiator -6.
`CC1CCN(C2=NC(=O)/C(=C/c3ccccc3F)S2)CC1` gave TRPV1 ag 88*, TRPML1 blocker -5, AT treatment -7%, TRPML1 ag -1 and TRPV1 potentiator -4.
Screening O=C(C[n+]1cccc(Br)c1)c1ccc(F)cc1 returned TRPML1 ag 0.
`O=[N+]([O-])c1ccc(C2=NN(c3ccccc3)C(c3ccco3)C2)cc1` (centres undefined) gave TRPML1 blocker 4, AT treatment inconclusive and TRPML1 ag 55*.
Screening CC(=O)c1cccc(NC(=O)c2cccc(NC(=O)c3ccco3)c2)c1 returned TRPV1 ag -7, TRPML1 blocker -16, AT treatment 6%, TRPML1 ag 0 and TRPV1 potentiator 6.
Screening CN(CC(=O)O)c1ccc(/C=C/c2ccnc3ccccc23)cc1 returned TRPML1 ag 16.
`CCCn1c2c(c(=N)c3c1CCC3)CCCC2` gave TRPV1 ag -1, TRPML1 blocker -9, AT treatment 2%, TRPML1 ag 1 and TRPV1 potentiator 3.
`COCCNC(=O)/C(C#N)=C/c1cccs1` gave TRPV1 ag 0, TRPML1 blocker -17, AT treatment -2%, TRPML1 ag 1 and TRPV1 potentiator 4.
`COCCNC(=O)c1c(N)n(-c2cccc(C)c2)c2nc3ccccc3nc12` gave TRPV1 ag -6, TRPML1 blocker -2, AT treatment 3.5µM*, TRPML1 ag 0 and TRPV1 potentiator 5.
For Cc1ccnc2ccc(I)cc12 the results were TRPML1 ag -1.
`Oc1ccc2nnc3c(Br)cnn3c2c1` gave TRPV1 ag 22, TRPML1 blocker 0, AT treatment 40%, TRPML1 ag 87* and TRPV1 potentiator -8.
Cc1cnc2ccccc2c1/C=C/c1ccc(N(C)C)cc1 was read as TRPML1 ag -1.
C(=C\c1nccc2ccccc12)/c1ccc(N2CCOCC2)cc1 was read as TRPML1 ag 4.
Screening COc1ccccc1N1CCN(c2ccc3cc(S(=O)(=O)N4CCCCC4)ccc3n2)CC1 returned TRPV1 ag 6, TRPML1 blocker -19, AT treatment -2%, TRPML1 ag 96* and TRPV1 potentiator 2.
`C[C@@H]1[C@H](c2ccccc2)OCCS(=O)(=O)N1Cc1ccc(F)cc1` gave TRPML1 ag 0.
Cc1cccc(C(=O)NC(=S)NNC(=O)c2ccccc2Cl)c1 was read as TRPV1 ag 21, TRPML1 blocker 18, AT treatment -19%, TRPML1 ag 68* and TRPV1 potentiator -10.
`CN(C)CCCNS(=O)(=O)c1ccc(N2CCC(c3ccc(Cl)cc3)=N2)cc1` gave TRPV1 ag 2, AT treatment inconclusive and TRPV1 potentiator -10.
Screening CCC(C)Nc1nc(-c2c[nH]c3ccccc23)cs1 (centres undefined) returned TRPV1 ag 2, TRPML1 blocker -3, AT treatment 35µM*, TRPML1 ag 2 and TRPV1 potentiator 29.
For Cc1cc(-c2ccc(C(C)C)c(S(=O)(=O)N3CCOc4ccccc43)c2)on1 the results were TRPV1 ag 20, TRPML1 blocker -28, AT treatment -2%, TRPML1 ag 139* and TRPV1 potentiator -5.
For C#CCOCCOCCOCCNc1nc(N2CCN(C(=O)[C@H]([C@@H](C)CC)n3cc([C@@H](N)Cc4ccc(O)cc4)nn3)CC2)nc(N2CCN(C(=O)[C@H](CCCCN)n3cc([C@@H](N)C(C)CC)nn3)CC2)n1 (some centres undefined) the results were TRPV1 ag 2, TRPML1 blocker -6, AT treatment -10%, TRPML1 ag 0 and TRPV1 potentiator -3.
Screening CC1=NN(c2nc(-c3ccc(Cl)cc3)cs2)C(=O)C1 returned TRPV1 ag -4, TRPML1 blocker 7, AT treatment 0%, TRPML1 ag 0 and TRPV1 potentiator 17.
Screening CCCCn1nnnc1C(c1ccccc1)N1CCN(C)CC1 (centres undefined) returned TRPML1 ag -1.
For O=C(Nc1ccncc1)c1ccc(Br)cc1 the results were TRPV1 ag 113*, TRPML1 blocker -17, AT treatment 1%, TRPML1 ag -1 and TRPV1 potentiator -28.
`CCC(C)Sc1cccc(-c2nc3cc(C)ccn3c2NCc2ccccc2)c1` (centres undefined) gave TRPV1 ag 93*, TRPML1 blocker 36, AT treatment 22µM*, TRPML1 ag 1 and TRPV1 potentiator 14.
O=C1[C@H](Cc2ccccc2)NC/C=C\C[C@H](c2ccc(Cl)cc2)N1Cc1ccc(Cl)cc1 was read as TRPML1 ag 1.
`O=C1C(CSCc2ccccc2)NC(=S)N1c1ccccc1` (centres undefined) gave TRPV1 ag 3, TRPML1 blocker 0, AT treatment 35µM*, TRPML1 ag 1 and TRPV1 potentiator 11.
Cc1cc(C(=O)Nc2ccc(Br)cn2)sc1C was read as TRPV1 ag 83*, TRPML1 blocker 5, AT treatment 10%, TRPML1 ag 1 and TRPV1 potentiator -5.
`O=C(NCc1ccncc1)C1CCCN(S(=O)(=O)c2cc(Cl)ccc2Cl)C1` (centres undefined) gave TRPV1 ag 87*, TRPML1 blocker 20, AT treatment -2%, TRPML1 ag 0 and TRPV1 potentiator -18.
`O=Cc1ccnc2ccccc12` gave TRPML1 ag 1.
